Molecules are shown by their SMILES. Out of some 96,000 compounds screened, about 19,000 (20%) were called active.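 How the source made its calls: active means blocking of liver enzyme CYP2C9 beyond about 50% at 5 µM (limit read from the data); inactive means the rest.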 Only a sample is shown.

Usually inhibition stands for the drop in the measured response relative to a control, in per cent.

Sequence of Cytochrome P450 2C9 (Homo sapiens) (P11712 whole entry, looked up): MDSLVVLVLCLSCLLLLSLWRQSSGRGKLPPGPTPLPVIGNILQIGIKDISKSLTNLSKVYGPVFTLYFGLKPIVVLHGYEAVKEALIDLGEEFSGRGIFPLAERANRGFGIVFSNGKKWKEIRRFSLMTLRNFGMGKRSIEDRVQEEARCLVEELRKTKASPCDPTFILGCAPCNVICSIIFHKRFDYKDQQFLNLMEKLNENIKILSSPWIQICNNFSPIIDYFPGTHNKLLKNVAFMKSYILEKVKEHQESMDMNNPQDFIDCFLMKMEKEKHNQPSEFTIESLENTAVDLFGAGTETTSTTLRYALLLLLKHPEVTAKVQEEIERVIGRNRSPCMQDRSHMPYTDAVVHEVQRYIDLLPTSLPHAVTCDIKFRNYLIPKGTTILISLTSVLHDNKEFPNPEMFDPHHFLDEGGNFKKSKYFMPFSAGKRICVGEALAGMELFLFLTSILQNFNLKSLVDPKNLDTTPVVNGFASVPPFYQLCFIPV

This experiment concerns the target Cytochrome P450 2C9 (Homo sapiens) (UniProt P11712). In words: blockers of cytochrome P450 2C9 activity – biochemical, luminescence, ADME assay, primary screen (AID 777). The note with it: CYP2C9 Supersomes, luciferin-H conversion, at 5 µM, stronger effect = higher value.
Consider `COC(=O)C(C)N(C#N)c1nc(C)nc(C)n1` (stereo unspecified), for which the inhibition is -136% (inactive). For the compound `O=C1Nc2cc(Cl)c(Cl)cc2N(O)N1c1cc(Cl)cc(Cl)c1`, the inhibition was 89.3% (active). For `O=C1C(C=NCC2CCCO2)=C(O)c2ccccc21` (stereo unspecified) the value was 3.5% (inactive).

In the case of `CCOC(=O)c1sc(NC(=O)c2cc(S(=O)(=O)N3CCOCC3)ccc2C)nc1C`, the inhibition is 71% (active). For `COC(=O)Cn1nc(-c2ccccc2)c2cc(Cl)ccc21` the value was 25.2% (inactive).

`Cc1ccc(SCCC(=O)OCC(=O)Nc2ncc(Cl)cc2Cl)cc1`: the inhibition is 37.2% (inactive). The same measure for `Cc1ccc(Cn2ccc(NC(=O)c3cc(C(C)C)on3)n2)cc1`: 97.5% (active); for `Cc1cc(C(=O)OC(C)C(=O)Nc2cccc(S(=O)(=O)N3CCOCC3)c2)c(C)o1` (stereo unspecified): 97.4% (active). The same measure for `COc1ccccc1-c1nnc(SCC(=O)N2CC(C)CC(C)C2)o1` (stereo unspecified): -292% (inactive). For `O=c1cc(O)nc(SCc2ccccc2Cl)[nH]1` the value was 37% (inactive); for `O=C(/C=C/Nc1ccccc1OC(F)(F)F)C(F)(F)F`, 5.5% (inactive); for `COc1ccc2ccccc2c1CNCc1ccccn1`, -4.5% (inactive). `Clc1ccc(C2CC(c3cccs3)n3ncnc3N2)cc1Cl` (stereo unspecified): the inhibition was 53.2% (active). With `CCCC(=O)N(CCc1ccccc1)Cc1nc2ccccc2c(=O)[nH]1`, the inhibition was 38.3% (inactive).

With `COC(=O)C(C)Oc1ccc2c(-c3cccc([N+](=O)[O-])c3)cc(=O)oc2c1` (stereo unspecified), the inhibition was 28.8% (inactive). Turning to `COC(=O)[C@@H](NC(=O)Nc1cc(Cl)ccc1C)C(C)C`, the inhibition was 10% (inactive). The same measure for `CCCC1CC(C)(C(=O)Cn2[nH]c(=O)ccc2=O)OC1=O` (stereo unspecified): -20.1% (inactive). As for `Cc1occc1C(=O)NNC(=S)NCC(C)C`, the inhibition is 12.4% (inactive). The same measure for `CCOC(=O)c1nnn(-c2nonc2OC)c1-c1ccccc1`: 26.7% (inactive); for `Cc1cccc(NC(=O)c2ccc3ccccc3n2)n1`: -0.8% (inactive); for `Cc1nnc(SCC(=O)N2CCc3ccccc3C2)s1`: 0% (inactive).

`N#CC(=C1SC=CS1)c1nc(-c2ccccc2)cs1`: the inhibition is 52.9% (active). For `Cc1noc(C)c1S(=O)(=O)NCCc1ccc(S(N)(=O)=O)cc1` the value was -3.8% (inactive); for `CCSc1nc(=S)n(CC)c(C)c1C(C)=O`, -26.9% (inactive); for `C=CCNc1nc(N)c(C(=C(C#N)C#N)c2ccccc2)s1`, 69.6% (active).

As for `Cn1nnnc1SCc1cc(=O)[nH]c2ccccc12`, the inhibition is 14.5% (inactive). The same measure for `C/C(=N/NC(=O)c1cc(Cl)ccc1O)C12CC3CC(CC(C3)C1)C2`: 24.2% (inactive). In the case of `CC(C)Oc1ccc(CCc2n[nH]c(=S)n2Cc2ccccc2)cc1`, the inhibition is 16.2% (inactive). For `C=CCSc1nc2ccccc2[nH]1` the value was -21% (inactive); for `CCCNC(=O)c1c(N)n(-c2ccc(S(N)(=O)=O)cc2)c2nc3ccccc3nc12`, -2.9% (inactive); for `O=S1(=O)CCN2C(=N1)SC1=C2CCN(Cc2ccccc2)C1`, 0.4% (inactive). Consider `CCOc1cccc(C(=O)Nc2cccnc2)c1`, for which the inhibition was 4.7% (inactive).

`NC(N)=N/N=C/c1ccc(OCc2ccc(Cl)cc2Cl)cc1`: the inhibition is -11.8% (inactive). For the compound `COC(=O)c1ccc(CSc2nc3cc(Cl)ccc3o2)cc1`, the inhibition is -7.6% (inactive).

Take `COc1ccc(-c2cc(C(F)(F)F)n3nc(C(=O)N4CCOCC4)c(Cl)c3n2)cc1`: the inhibition is 0.7% (inactive). `COc1ccc(-n2c(SCC(=O)NCc3cccs3)nnc2-c2ccoc2C)cc1`: the inhibition was 66.1% (active). As to `COc1ccc2c(c1OC)C(=O)c1ccccc1C2=O`, the inhibition was 21.6% (inactive).

Consider `COc1ccc(N2C(=O)C3CCCN3C2c2cccs2)cc1` (stereo unspecified), for which the inhibition is 31.3% (inactive). The same measure for `Cn1c(SCC(=O)c2cccs2)nnc1-c1ccco1`: -12.6% (inactive); for `O=C(CCc1ccc(S(=O)(=O)NC2CCCCC2)cc1)NCc1ccccc1`: 86.2% (active); for `c1ccc(-n2nnnc2NC2CCCCCC2)cc1`: 24% (inactive). As for `O=C(NCCc1ccccn1)c1cc(C(=O)C2CCCCC2)c[nH]1`, the inhibition was 10.3% (inactive).

Turning to `Cc1cc2cc(CNC(=O)c3cccs3)ccc2[nH]1`, the inhibition was 60.2% (active). The same measure for `O=C(O)C1CCN(S(=O)(=O)N2CCOCC2)CC1`: 3.6% (inactive).

In the case of `CCN1CCN(Cc2nc3c(c(=O)n(C)c(=O)n3C)n2CC(=O)c2ccccc2)CC1`, the inhibition is 29.8% (inactive). The same measure for `CN(C)/C=C(\C#N)C(=O)c1cccnc1Oc1cccc(F)c1`: 12.2% (inactive). As for `CN(C)c1ccc(CNC2C3CC4CC(C3)CC2C4)cc1` (stereo unspecified), the inhibition is 4.8% (inactive). The same measure for `Cc1cccn2c(=O)c3cc(C(=O)N4COCC4(C)C)n(C)c3nc12`: -0.4% (inactive); for `Cn1c(=O)cc(OCCCC(=O)N2CCN(c3ccccn3)CC2)c2ccccc21`: 30.3% (inactive). For `Cc1ccc(CNC(=O)CCCNC(=O)c2ccc(Cl)cc2)n1C` the value was 80.5% (active); for `COC(=O)c1sccc1-n1cccc1C(=O)C(=O)N1CCCCC1`, 7.3% (inactive).

As to `COc1ccc(N(Cc2cc3cc(OC)ccc3[nH]c2=O)S(C)(=O)=O)cc1`, the inhibition is 26.9% (inactive). For `O=C(Nc1nccs1)C1CCN(S(=O)(=O)c2ccc(Cl)c(C(F)(F)F)c2)CC1`, the inhibition was -45.5% (inactive). The same measure for `Cc1ccc(OCC(=O)Nc2ccc(-c3nc4ncccc4o3)cc2)cc1`: -6.6% (inactive). For `O=C(Cn1cc(/C=N/NC(=O)c2cccc(C(F)(F)F)c2)c2ccccc21)Nc1ccc(F)cc1` the value was 23.8% (inactive). For `COc1cc(OC)cc(C(=O)NC2CCN(C(=O)N3c4ccccc4Sc4ccccc43)CC2)c1` the value was 41.4% (inactive); for `O=C(CN1CCSCC1)N/N=C/c1ccc(F)cc1F`, 7.6% (inactive). In the case of `Cc1cc(C)cc(NS(=O)(=O)c2ccc(Oc3ncc(C(F)(F)F)cc3Cl)cc2)c1`, the inhibition is 47.2% (inactive). The same measure for `O=C(Nc1c(-c2ccccc2)nc2c(Br)cc(Br)cn12)c1ccco1`: 15.6% (inactive); for `Oc1ccc(Cl)cc1/C=N/c1nc2ccccc2[nH]1`: -15.4% (inactive); for `COc1ccc(-n2c(SCC(=O)Nc3ccc4c(c3)OCO4)nnc2C(C)N2CCCCC2)cc1` (stereo unspecified): 20.2% (inactive). For the compound `COC(=O)Cc1cc(=O)n(-c2nc3ccccc3s2)[nH]1`, the inhibition is 18.5% (inactive). The same measure for `Cc1ccc(NC(=S)NC(NC(=O)Cc2cccc3ccccc23)C(Cl)(Cl)Cl)cc1` (stereo unspecified): 96.6% (active). Consider `Cc1ccc(S(=O)(=O)c2c(COC(=O)c3cccc(Cl)c3)c(-c3ccccc3)nn2C)cc1`, for which the inhibition was 49.8% (inactive). For `COc1ccc(OC)c(CN2C(=O)CCC2(C)C(=O)NC2CCCCCC2)c1` (stereo unspecified) the value was 30% (inactive). The same measure for `O=C1N(Cc2ccc3c(c2)OCO3)c2ccccc2C1(O)c1c[nH]c2ccccc12` (stereo unspecified): 79.7% (active); for `C=CCNC(=O)CSc1nc2sc(C)c(C)c2c(=O)[nH]1`: 58.1% (active). The same measure for `O=C(NCCCN1CCN(C2CCCCC2)CC1)Nc1ccccc1C(F)(F)F`: 0.7% (inactive); for `C/C(=N\NC(=O)c1ccccc1C)c1ccc(N2CCOCC2)cc1`: -40.9% (inactive); for `CC(C)CC(=O)Nc1cc(C(F)(F)F)ccc1N1CCOCC1`: 9.9% (inactive). On to `Cc1ccc(C(=O)NNC(=O)c2cc3cc4ccccc4nc3s2)cc1`, for which the inhibition is 6.6% (inactive). For `O=C(O)C1CC=CCC1C(=O)NCCc1ccccc1` (stereo unspecified) the value was -21.1% (inactive). For `COc1ccc(-c2csc3nc(-c4ccccc4F)oc(=O)c23)cc1OC` the value was -1.8% (inactive); for `CCC(C)(C)n1nnnc1C(c1cccs1)N1CCN(c2nc3ccccc3s2)CC1` (stereo unspecified), 71% (active); for `CCOc1ccc(CNC(=O)C2CCC(=O)N2C2CCCC2)cc1OC` (stereo unspecified), 4.4% (inactive). The same measure for `C=C(C)Cn1c(SCC(=O)NCc2ccco2)nc2sc3c(c2c1=O)CCC3`: 34.6% (inactive); for `CSC1=N/C(=C\C=C\c2cccs2)C(=O)S1`: -10.5% (inactive).

As to `Cn1c(=O)cc(OCCCC(=O)N2CCN(Cc3ccc4c(c3)OCO4)CC2)c2ccccc21`, the inhibition is 9.3% (inactive). For `Cc1nnc(NCCO)c2ccccc12` the value was -5.4% (inactive). For `COc1cccc(C2/C(=C(/O)c3ccc(F)cc3)C(=O)C(=O)N2CCN(C)C)c1` (stereo unspecified) the value was -22.1% (inactive); for `Cn1c2c(c(=O)n(C)c1=O)[C@@H]1c3c(ccc4ccccc34)OC[C@@H]1CO2`, 18.4% (inactive). The same measure for `CCOC(=O)C1=C(CC)Nc2ccccc2N=C1NC(=O)c1cccc(S(=O)(=O)N2CCCC2)c1`: 90.2% (active); for `O=C(c1ccco1)N1CCN(C(=O)c2ccc(COc3ccc(F)cc3)o2)CC1`: 33.7% (inactive). For `CC(C)CCOc1ccc(C(=O)C[N+]2(C)CCOCC2)cc1`, the inhibition was 11% (inactive).

For `Cc1cccc(NC(=S)N2CCC(c3nc4ccccc4s3)CC2)c1`, the inhibition was -16.4% (inactive). For `COc1ccccc1CNS(=O)(=O)c1ccc(C)cc1` the value was -159% (inactive); for `COc1cc(C2C(C(=O)Nc3ccccc3OC)=C(C)Nc3ncnn32)ccc1O` (stereo unspecified), 12.1% (inactive). For `O=C(N/N=C/C=C/c1ccccc1)C1CC1(c1ccccc1)c1ccccc1` (stereo unspecified), the inhibition was 99.5% (active).

As for `CC(N=Cc1nc(-c2ccccc2)oc1O)c1ccccc1` (stereo unspecified), the inhibition is 66.7% (active). Take `O=C(O)C1CCCN(S(=O)(=O)c2cccc3cccnc23)C1` (stereo unspecified): the inhibition was -20.2% (inactive).

Take `CCOC(=O)C1CN(S(=O)(=O)c2ccc(F)cc2)C1`: the inhibition is 8.2% (inactive).

With `COc1ccccc1N(C)S(=O)(=O)c1ccc(C(=O)N2CCC(C(N)=O)CC2)cc1`, the inhibition was 53.8% (active). For `CC(=O)c1nn(-c2cccc(Br)c2)cc1C(=O)c1cccc2ccccc12` the value was -72% (inactive); for `CCn1c(Cc2ccccc2)nnc1SCc1nc2ccccc2c(=O)[nH]1`, -61.8% (inactive); for `COC(=O)c1[nH]c2ccc(Br)cc2c1NC(=O)Oc1ccccc1`, 4.5% (inactive). The same measure for `O=C(CSc1nnc(-c2ccccc2)o1)N1CCOCC1`: -9.8% (inactive).

These data come from PubChem BioAssay AID777 (Sanford-Burnham Center for Chemical Genomics, 2007).
